Measurements reported in PubChem BioAssay AID1159580 (chemical genetic matrix, 2015).
Screen size: about 5,500 compounds; about 2,000 (36%) were called active. Inconclusive results (about 18%) are left out. Rule as the data show it: active = normalized growth mostly below about 0.91 (no sharp cut-off); inconclusive = no clear call, values can overlap the other calls; inactive = mostly above about 0.92. The list shows a part of the results.

Assay: chemical genetic growth profiling, strain panel (AID 1159580);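 also: tested at 20 µM; growth read once vehicle control cultures reached saturation at 30 °C; 1 = growth at the plate median or of vehicle wells; lower values mean less growth of the strain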
Settings: growth OD

Measured: normalized growth

C1CCN2C[C@@H]3C[C@H](CN4CCCC[C@@H]34)[C@H]2C1
inactive: S. cerevisiae deletion strains, locus YJR066W, strain TOR1, hits give low values 0.988 | S. cerevisiae deletion strains, locus YJR075W, strain HOC1, hits give low values 1.01 | S. cerevisiae deletion strains, locus YKL009W, strain mrt4, hits give low values 0.994 | S. cerevisiae deletion strains, locus YKL068W, hits give low values 0.999 | S. cerevisiae deletion strains, locus YKL085W, strain MDH1 (second series), hits give low values 1.02 | S. cerevisiae deletion strains, locus YKL085W, strain MDH1, hits give low values 1.02 | S. cerevisiae deletion strains, locus YKL160W, strain elf1, hits give low values 0.987 | S. cerevisiae deletion strains, locus YKL190W, strain CNB1, hits give low values 1.02 | S. cerevisiae deletion strains, locus YKR001C, strain vps1, hits give low values 0.996 | S. cerevisiae deletion strains, locus YKR026C, strain gcn3, hits give low values 1.01 | S. cerevisiae deletion strains, locus YKR091W, strain srl3, hits give low values 1 | S. cerevisiae deletion strains, locus YLL001W, strain dnm1, hits give low values 0.999 | S. cerevisiae deletion strains, locus YLL026W, hits give low values 1.01 | S. cerevisiae deletion strains, locus YLL041C, strain sdh2, hits give low values 0.999 | S. cerevisiae deletion strains, locus YLR027C, strain aat2, hits give low values 0.992 | S. cerevisiae deletion strains, locus YLR039C, strain RIC1, hits give low values 1.06 | S. cerevisiae deletion strains, locus YLR058C, strain SHM2, hits give low values 1.01 | S. cerevisiae deletion strains, locus YLR102C, strain apc9, hits give low values 0.993 | S. cerevisiae deletion strains, locus YLR113W, strain HOG1, hits give low values 1.01 | S. cerevisiae deletion strains, locus YLR221C, strain rsa3, hits give low values 1.03 | S. cerevisiae deletion strains, locus YLR258W, strain gsy2, hits give low values 1.01 | S. cerevisiae deletion strains, locus YLR262C, strain YPT6 (second series), hits give low values 1.04 | S. cerevisiae deletion strains, locus YLR262C, strain YPT6, hits give low values 1.1 | S. cerevisiae deletion strains, locus YLR268W, strain sec22, hits give low values 0.996 | S. cerevisiae deletion strains, locus YLR320W, strain mms22, hits give low values 1.04 | S. cerevisiae deletion strains, locus YLR330W, strain CHS5, hits give low values 1.02 | S. cerevisiae deletion strains, locus YLR342W, strain FKS1 (second series), hits give low values 0.996 | S. cerevisiae deletion strains, locus YLR342W, strain FKS1, hits give low values 1 | S. cerevisiae deletion strains, locus YLR357W, strain rsc2, hits give low values 1.02 | S. cerevisiae deletion strains, locus YLR370C, strain arc18, hits give low values 1.01 | S. cerevisiae deletion strains, locus YLR371W, strain rom2, hits give low values 0.999 | S. cerevisiae deletion strains, locus YLR384C, strain iki3, hits give low values 1.01 | S. cerevisiae deletion strains, locus YLR418C, strain cdc73, hits give low values 0.98 | S. cerevisiae deletion strains, locus YML016C, strain PPZ1, hits give low values 0.997 | S. cerevisiae deletion strains, locus YML032C, strain rad52, hits give low values 0.994 | S. cerevisiae deletion strains, locus YML120C, strain ndi1, hits give low values 1.01 | S. cerevisiae deletion strains, locus YML124C, strain tub3, hits give low values 1.01 | S. cerevisiae deletion strains, locus YMR058W, strain fet3, hits give low values 1.01 | S. cerevisiae deletion strains, locus YMR078C, strain ctf18, hits give low values 1 | S. cerevisiae deletion strains, locus YMR125W, strain sto1, hits give low values 0.995 | S. cerevisiae deletion strains, locus YMR129W, hits give low values 1.03 | S. cerevisiae deletion strains, locus YMR205C, strain PFK2, hits give low values 0.997 | S. cerevisiae deletion strains, locus YMR223W, strain ubp8, hits give low values 1.01 | S. cerevisiae deletion strains, locus YMR231W, strain pep5, hits give low values 1.01 | S. cerevisiae deletion strains, locus YMR307W, strain GAS1, hits give low values 1.02 | S. cerevisiae deletion strains, locus YNL067W, strain RPL9B, hits give low values 1.01 | S. cerevisiae deletion strains, locus YNL071W, strain lat1, hits give low values 1.01 | S. cerevisiae deletion strains, locus YNL153C, strain GIM3, hits give low values 1.01 | S. cerevisiae deletion strains, locus YNL183C, strain NPR1, hits give low values 0.98 | S. cerevisiae deletion strains, locus YNL209W, strain ssb2, hits give low values 1.01 | S. cerevisiae deletion strains, locus YNL233W, strain BNI4, hits give low values 1.01 | S. cerevisiae deletion strains, locus YNL248C, strain rpa49, hits give low values 1.03 | S. cerevisiae deletion strains, locus YNL250W, strain rad50, hits give low values 1.02 | S. cerevisiae deletion strains, locus YNL271C, strain bni1, hits give low values 1.01 | S. cerevisiae deletion strains, locus YNL298W, strain CLA4, hits give low values 0.994 | S. cerevisiae deletion strains, locus YNL307C, strain MCK1, hits give low values 1.01 | S. cerevisiae deletion strains, locus YNL322C, strain KRE1 (second series), hits give low values 1.01 | S. cerevisiae deletion strains, locus YNR049C, strain mso1, hits give low values 1.01 | S. cerevisiae deletion strains, locus YNR052C, strain pop2, hits give low values 1.02 | S. cerevisiae deletion strains, locus YOL006C, strain TOP1, hits give low values 1.08 | S. cerevisiae deletion strains, locus YOL012C, strain htz1 1.61 | S. cerevisiae deletion strains, locus YOL147C, strain pex11, hits give low values 1 | S. cerevisiae deletion strains, locus YOR001W, strain rrp6, hits give low values 1.02 | S. cerevisiae deletion strains, locus YOR061W, strain CKA2, hits give low values 1.01 | S. cerevisiae deletion strains, locus YOR069W, strain VPS5, hits give low values 1 | S. cerevisiae deletion strains, locus YOR070C, strain gyp1, hits give low values 1.02 | S. cerevisiae deletion strains, locus YOR080W, strain dia2, hits give low values 0.999 | S. cerevisiae deletion strains, locus YOR083W, strain WHI5, hits give low values 0.979 | S. cerevisiae deletion strains, locus YOR106W, strain vam3, hits give low values 1 | S. cerevisiae deletion strains, locus YOR136W, strain idh2, hits give low values 0.998 | S. cerevisiae deletion strains, locus YOR144C, strain elg1, hits give low values 0.989 | S. cerevisiae deletion strains, locus YOR184W, strain ser1, hits give low values 0.995 | S. cerevisiae deletion strains, locus YOR231W, strain MKK1, hits give low values 1.03 | S. cerevisiae deletion strains, locus YOR265W, strain rbl2, hits give low values 1 | S. cerevisiae deletion strains, locus YOR270C, strain vph1, hits give low values 1.05 | S. cerevisiae deletion strains, locus YOR290C, strain snf2, hits give low values 0.979 | S. cerevisiae deletion strains, locus YOR316C, strain cot1, hits give low values 1 | S. cerevisiae deletion strains, locus YPL051W, strain arl3, hits give low values 0.999 | S. cerevisiae deletion strains, locus YPL055C, strain LGE1, hits give low values 1.02 | S. cerevisiae deletion strains, locus YPL078C, strain atp4, hits give low values 0.978 | S. cerevisiae deletion strains, locus YPL106C, strain sse1, hits give low values 1.01 | S. cerevisiae deletion strains, locus YPL240C, strain hsp82, hits give low values 0.999 | S. cerevisiae deletion strains, locus YPL241C, strain CIN2, hits give low values 1 | S. cerevisiae deletion strains, locus YPL256C, strain CLN2, hits give low values 1.06 | S. cerevisiae deletion strains, locus YPR119W, strain clb2, hits give low values 0.999 | S. cerevisiae deletion strains, locus YPR141C, strain kar3, hits give low values 1 | S. cerevisiae deletion strains, locus YPR163C, strain tif3, hits give low values 1 | S. cerevisiae deletion strains, locus YPR167C, strain met16, hits give low values 1.02 | S. cerevisiae deletion strains, strain wtn01, hits give low values 1.01 | S. cerevisiae strains, strain wild type, hits give low values 1.02
